CBX7 inh: inhibitors of human CBX7 binding to H3K27me3 peptide; AlphaScreen His6-CBX7 / biotin-H3K27me3 peptide binding; hits give low values; 1.1% of 66,000 active; AID 1224903; normalised signal (fraction of DMSO) (test concentration not listed); O95931; in the data active = normalised signal below about 0.5
Target sequence (O95931 whole entry, looked up): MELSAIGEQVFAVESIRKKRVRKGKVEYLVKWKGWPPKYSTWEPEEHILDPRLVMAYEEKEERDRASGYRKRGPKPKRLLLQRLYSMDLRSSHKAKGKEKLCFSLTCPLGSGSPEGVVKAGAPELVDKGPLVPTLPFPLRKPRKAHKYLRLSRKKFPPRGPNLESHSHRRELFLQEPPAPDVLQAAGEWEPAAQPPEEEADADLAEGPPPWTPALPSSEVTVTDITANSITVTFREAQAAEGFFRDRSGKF
An asterisk follows results filed as active. Shown is part of a subset that was picked to be rich in hits.

SMILES | CBX7 inh
CCOC(=O)c1cc(-c2ccc(OC)cc2)n(CCC(=O)Nc2ccccc2OCC)c1C | 0.85
Cc1cccc(-c2noc(-c3cc(-c4ccccc4)nc4ccccc34)n2)c1 | 1.3
Cc1ccc(Nc2nc3nonc3nc2NC2C3CC4CC(C3)CC2C4)cc1 (stereo unspecified) | 0.91
Cc1cccc(Nc2nc3ccccc3nc2-n2nc(C)cc2C)c1 | 2.6
CCOC(=O)c1ccccc1Nc1nc(-c2ccccc2F)nc2ccccc12 | 1.4
Oc1ccc(-c2nc(-c3ccc(F)cc3)c(-c3ccc(F)cc3)[nH]2)cc1 | 1.2
CC1CCCC(C)N1CCNC(=O)c1cc(=O)[nH]c2ccc(S(=O)(=O)N3CCCC3)cc12 (stereo unspecified) | 0.97
COc1ccccc1C(=O)NCCc1c(C)[nH]c2ccc(OCc3ccccc3)cc12 | 0.44*
O=C(NC1CC1)c1ccc2c(c1)N(Cc1ccc(F)cc1)C(=O)CS2 | 1
Clc1ccc2nc(-c3ccccn3)c(Nc3ccc4c(c3)OCO4)n2c1 | 0.58
O=C(Cc1ccccc1)Nc1nnc(COc2ccc(Cl)cc2Cl)s1 | 0.97
COc1ccc(N2CCN(C(=O)CC(C)(C)CC3=NS(=O)(=O)c4ccccc4N3)CC2)cc1 | 0.92
O=C(Nc1ccccc1-c1nc2ccccc2[nH]1)c1cccc(Oc2ccccc2)c1 | 1
CCC(=O)N1CCc2cc(S(=O)(=O)Nc3ccc4c(c3)OCO4)ccc21 | 0.86
CCC(C)NC(=O)CN1C(=O)CSc2ncccc21 (stereo unspecified) | 1
CCOc1ccc(CCNC2CC(=O)N(c3ccc(Cl)cc3)C2=O)cc1OCC (stereo unspecified) | 0.93
Cc1ccccc1-c1nc(CS(=O)(=O)CC(=O)Nc2cc(Cl)ccc2Cl)c(C)o1 | 0.97
CCOc1ccc(CCN2C(=O)CCC2(C)C(=O)NC2CCCCCCC2)cc1OCC (stereo unspecified) | 1.2
Cc1cc(C)c(NC(=O)c2csc3c2CCCC3)c(C)c1 | 1.1
CCOc1cc2c(cc1OCC)C(c1ccc(Br)cc1)CC(=O)N2 (stereo unspecified) | 0.92
COc1ccc(NC(=O)c2c[nH]n3c(=O)cc(C4CCN(C(=O)OC(C)(C)C)CC4)nc23)cc1Cl | 0.96
CCOC(=O)c1cnc2ccc(C)cc2c1Nc1ccc(N2CCOCC2)cc1 | 0.89
CC1CCN(CCCNC(=O)c2cnc(N3CCN(c4ncccn4)CC3)c3ccccc23)CC1 | 1.1
CCOc1ccc(C2NCCc3c2[nH]c2ccccc32)cc1 (stereo unspecified) | 0.72
COc1ccc(CNC(=O)CC2Oc3ccc(Cl)cc3NC2=O)cc1 (stereo unspecified) | 1.1
SMILES | CBX7 inh
O=C(O)COc1ccc(-c2cc(C(=O)O)c3ccccc3n2)cc1 | 0.92
COCc1nnc(NC(=O)c2ccc(S(=O)(=O)N3CC(C)OC(C)C3)cc2)o1 (stereo unspecified) | 0.67
CCCC(=O)NC(c1ccc(C)cc1)c1cc(Cl)c2cccnc2c1O (stereo unspecified) | 0.72
CCc1nnc(NC(=O)c2ccc(S(=O)(=O)N(C)c3ccccc3)cc2)o1 | 0.68
Cc1onc(-c2ccccc2)c1C(=O)Nc1ccc(S(=O)(=O)Nc2nccs2)cc1 | 0.92
COC(=O)c1c[nH]n2c(NC3CCC(C)CC3)c(-c3ccc(C)cc3)nc12 (stereo unspecified) | 0.23*
COc1ccc2[nH]c(C)c(CCNC(=O)Cn3nc(C(F)(F)F)cc3C)c2c1 | 0.79
Cc1ccc2nsnc2c1NC(=O)c1cc(Br)ccc1Cl | 1
CCOC(=O)c1c(CNc2ccccc2C(N)=O)n(C)c2cc(Br)c(OC(C)=O)cc12 | 0.98
COCCN(CCOC)Cc1c(C)[nH]c2ccc(C)cc2c1=O | 1.1
COc1ccc(CNc2ccc3c(c2)ncn3C(C)(C)C)cc1 | 0.55
COc1ccc(-c2nn(C)c3sc(C(=O)NC4CCCCC4)cc23)cc1OC | 0.97
O=C(NC1CCCCCCC1)c1ccc2c(c1)N(Cc1ccccc1)C(=O)CS2 | 0.96
CCc1nc2ccccc2c(NC(=O)CN2CCN(C)CC2)c1C | 0.053*
CCc1ccc(NC(=O)Cn2cnc3cc(C)c(C)cc32)cc1 | 0.93
CCN(CC)c1ccc(Nc2nc(-c3c(C)nc4ncccn34)cs2)cc1 | 0.33*
Cc1ccc(-c2nnc(Nc3ccc(O)cc3)c3ccccc23)cc1S(=O)(=O)NC(C)(C)C | 0.67
CCN(CCCNC(=O)Cc1cn(C)c2ccccc12)c1ccccc1 | 0.5*
Oc1cccc2ccc(Oc3cccc4cccnc34)nc12 | 1
COc1ccc(-c2nc(CSCC(=O)NCCN3CCOCC3)c(C)o2)cc1OC | 1.3
c1ccc(Oc2ccc(-c3[nH]c(-c4ccccc4)nc3-c3ccccc3)cc2)cc1 | 0.47*
COc1cccc(-n2ccnc2SCC(=O)Nc2cccc(C(F)(F)F)c2)c1 | 0.92
CCc1ccc(CNC(=O)CCc2cn(Cc3ccccc3)c3ccccc23)cc1 | 0.97
CCc1nnc(NC(=O)c2ccc(S(=O)(=O)N3CCCC3)cc2)o1 | 0.45*
Cc1ccc(S(=O)(=O)Nc2ccccc2C(=O)Nc2nc3c(C)cc(C)cc3s2)cc1 | 0.77
SMILES | CBX7 inh
CN(C1CCCCC1)S(=O)(=O)c1ccc(C(=O)Nc2nc(-c3ccncc3)cs2)cc1 | 0.96
c1ccc(-c2csc(N3CCN(Cc4ccc5c(c4)OCO5)CC3)n2)cc1 | 0.96
O=C(O)c1c[nH]c2ccc(S(=O)(=O)NCc3ccccn3)cc2c1=O | 0.021*
COC(=O)c1c[nH]n2c(NC3CCCCC3)c(-c3ccc(OCCC(C)C)c(OC)c3)nc12 | 0.37*
O=C1Nc2ccccc2Oc2cc([N+](=O)[O-])cc(OCCO)c21 | 0.93
COc1cccc(N2C(=O)C(CC(=O)Nc3ccccc3)N(Cc3ccc(OC)c(OC)c3)C2=O)c1 (stereo unspecified) | 1
Cc1ccc2c(c1)N(C(C)C(=O)NCc1ccccn1)C(=O)CO2 (stereo unspecified) | 0.25*
c1ccc(CN2CCC(NCCc3ccc4c(c3)OCO4)CC2)cc1 | 0.48*
O=C(Nc1nnc(-c2ccc(Cl)s2)o1)c1ccc(S(=O)(=O)N2CCOCC2)cc1 | 0.0063*
COc1ccc(-c2nc3cccc(C)n3c2Nc2ccc3c(c2)OCCO3)cc1 | 0.78
CC(C)(C)n1cnc2cc(NCc3ccccc3Cl)ccc21 | 0.4*
COc1ccc(NC(=O)c2c(-c3c(F)cccc3Cl)noc2C)cc1 | 1.2
O=C(CN1C(=O)COc2ccccc21)NC1CCCCC1 | 1.1
CC1(C)CC(=O)c2cc(C(=O)Nc3ccc(Cl)cc3)c(=O)n(-c3ccccc3)c2C1 | 1.6
CCCCN(CCCC)S(=O)(=O)c1ccc(C(=O)Nc2nc(-c3ccncc3)cs2)cc1 | 1
CC(C)Cc1ccc(-c2csc(Nc3ccc(F)cc3)n2)cc1 | 0.8
O=C1CC(c2ccc(-c3ccccc3)cc2)C2=C(CCCC2=O)N1 (stereo unspecified) | 1.1
COc1ccc(-c2cc3c(n2-c2ccccc2)CC(C)(C)CC3=O)cc1 | 0.79
Cc1cccn2c(Nc3ccc4c(c3)OCCO4)c(-c3ccc(N(C)C)cc3)nc12 | 0.41*
COCCOc1cc([N+](=O)[O-])cc2c1C(=O)Nc1ccccc1O2 | 0.65
CCn1c(C(=O)N2CCC(C(=O)NCC(OC)OC)CC2)cc2sccc21 | 0.85
CC(C)n1cnc2cc(NCc3ccncc3)ccc21 | 0.93
CCOc1cccc(C(=O)N(Cc2cccc(Cl)c2)C2CCS(=O)(=O)C2)c1 (stereo unspecified) | 0.84
Cc1ccc(S(=O)(=O)N2CCC(C(=O)Nc3ccccc3C)CC2)cc1 | 1
COc1cc(S(=O)(=O)NCCc2c(C)[nH]c3ccc(Br)cc23)c(C)cc1C | 0.59
CC(C)OCCCNC(=O)CN1C(=O)CSc2ncccc21 | 1
COc1ccc(-n2cnc3cc(NCc4cccc(OC)c4OC)ccc32)cc1 | 0.2*
COc1ccc(Cc2noc(-c3cc(-c4ccc(F)cc4)nc4ccccc34)n2)cc1 | 1.3
CCc1cccc(NC(=O)C2c3ccccc3C(=O)N3CCc4ccccc4C23)c1 (stereo unspecified) | 0.97

Screening results: PubChem, Bradner/Qi Labs at DFCI
